Experimental data as given in PubChem BioAssay (NCATS).
“And” between values parts separate entries of the source, which are not always exact repeats. Equal entries are not always repeated. Records with an inconclusive call do not appear. The source made the active and inactive calls. Unless noted, calls follow the shape of the dose curve; as a rule, active = well fitted inhibition curve with a large enough effect; inconclusive = small, poorly fitted or top-dose-only effect; inactive = flat fitted curve, though single readings scatter.

How the values were obtained:
[1] = Drug repurposing screens with cells derived from glioblastoma tumor samples (AID 1345199); conditions: GBM patient neurospheres viability, ATP luminescence, 48 h; also: nearly all actives have a fitted effect of over 40% in size; also: potency is read from the fitted curve at half-maximal effect; as to activity, negative = cell killing: % is scaled to controls: 0 for no effect and ±100 for the full control effect
Outline: (§1)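 Four patient lines of CD133+ GBM neurospheres were screened at several concentrations; hits were retested in those lines plus three slower-growing GBM lines, using 48-hour treatment and ATP-based viability.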

astro = control astrocytes; assay: as above; conditions: viability, ATP luminescence, 48 h; series mostly up to 45.9 µM
Outline: as §1

[2] = molecular target: Nuclear receptor subfamily 1 group I member 2 (Rattus norvegicus) (UniProt Q9R1A7); assay: qHTS assay for small molecule activators of the rat pregnane X receptor (rPXR) signaling pathway (AID 651751; call rule not given here; also: 0% is about no effect); conditions: rPXR reporter cells, luciferase (One-Glo), 24 h
Sequence of Nuclear receptor subfamily 1 group I member 2 (Rattus norvegicus) (Q9R1A7 whole entry, looked up): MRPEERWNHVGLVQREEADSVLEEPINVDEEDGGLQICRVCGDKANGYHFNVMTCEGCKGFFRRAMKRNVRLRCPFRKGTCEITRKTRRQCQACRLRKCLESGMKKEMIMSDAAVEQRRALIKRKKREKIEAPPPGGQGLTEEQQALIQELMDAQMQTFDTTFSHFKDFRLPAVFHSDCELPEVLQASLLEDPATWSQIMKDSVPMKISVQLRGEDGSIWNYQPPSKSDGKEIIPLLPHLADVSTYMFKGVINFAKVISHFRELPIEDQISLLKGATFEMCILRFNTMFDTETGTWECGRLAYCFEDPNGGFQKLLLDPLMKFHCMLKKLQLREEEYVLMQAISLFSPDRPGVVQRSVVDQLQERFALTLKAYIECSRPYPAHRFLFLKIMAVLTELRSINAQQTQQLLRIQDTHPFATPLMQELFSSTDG

[3] = qHTS assay for small molecule activators of the human pregnane X receptor (PXR) signaling pathway (AID 720659; call rule not given here; also: 0% is about no effect); conditions: DPX-2 HepG2 CYP3A4-luciferase, 24 h; series mostly up to 92.3 µM
[4] = at 45.9 µM (top of the series), tumour line B
[5] = at 45.9 µM (top of the series), tumour line D
[6] = at 46.1 µM (top of the series), tumour line C
[7] = at 46 µM (top of the series), tumour line A
[8] = at 20 µM (top of the series), tumour line C
[9] = at 21.2 µM (top of the series), tumour line B

Oc1cc(O)cc(O)c1
inactive: activity, negative = cell killing [1, 4] -4.88% | activity, negative = cell killing [1, 5] -12.8% | activity, negative = cell killing [1, 6] -10.5% | Potency (astro)

CCCCC
inactive: activity, negative = cell killing [1, 4] -6.65% | activity, negative = cell killing [1, 5] -7.88% | activity, negative = cell killing [1, 7] -21.1% | activity, negative = cell killing [1, 6] 22.7% | Potency (astro) | max response [2] -1.73% | outcome [3]

Cc1cc2nc3c(=O)[nH]c(=O)nc-3n(C[C@H](O)[C@H](O)[C@H](O)COP(=O)(O)OP(=O)(O)OC[C@H]3O[C@@H](n4cnc5c(N)ncnc54)[C@H](O)[C@@H]3O)c2cc1C
inactive: activity, negative = cell killing [1, 4] -13.1% | activity, negative = cell killing [1, 5] -9.51% | activity, negative = cell killing [1, 7] -9.49% | Potency (astro)

CCC(Cc1c(I)cc(I)c(O)c1I)C(=O)O (stereo not drawn)
inactive: activity, negative = cell killing [1, 4] -7.21% | activity, negative = cell killing [1, 5] -2.81% | activity, negative = cell killing [1, 7] -17.6% | Potency (astro)

CC(C)CN(C[C@@H](O)[C@H](Cc1ccccc1)NC(=O)O[C@@H]1CCOC1)S(=O)(=O)c1ccc(N)cc1
inactive: activity, negative = cell killing [1, 4] -6.03% | activity, negative = cell killing [1, 5] -14.3% | activity, negative = cell killing [1, 6] -3.48% | Potency (astro)

OB(O)O
inactive: activity, negative = cell killing [1, 4] -12.9% | activity, negative = cell killing [1, 5] -13.8% | activity, negative = cell killing [1, 7] -26.5% | activity, negative = cell killing [1, 6] 5.29% | Potency (astro) | max response [2] 1.69% and 5.36% | outcome [3]

CNC(=O)[C@H](Cc1c[nH]c2ccccc12)NC(=O)[C@@H](CC(=O)NO)CC(C)C
inactive: activity, negative = cell killing [1, 4] -23.5% | activity, negative = cell killing [1, 5] -19.3% | activity, negative = cell killing [1, 6] -23.8% | Potency (astro)

C[C@H](CCC(=O)O)[C@H]1CC[C@H]2[C@@H]3[C@H](O)C[C@@H]4C[C@H](O)CC[C@]4(C)[C@H]3C[C@H](O)[C@]12C
inactive: activity, negative = cell killing [1, 4] -1.15% | activity, negative = cell killing [1, 5] 1.82% | activity, negative = cell killing [1, 7] -16.5% | activity, negative = cell killing [1, 6] -12.6% | Potency (astro) | max response [2] -1% | outcome [3]

OC[C@H]1O[C@@H](O[C@H]2[C@H](O)[C@@H](O)[C@H](O)O[C@@H]2CO)[C@H](O)[C@@H](O)[C@@H]1O
inactive: activity, negative = cell killing [1, 4] -9.2% | activity, negative = cell killing [1, 5] 6.26% | activity, negative = cell killing [1, 6] -13.5% | Potency (astro)

CC(=O)[C@H]1CC[C@H]2[C@@H]3C=CC4=CC(=O)CC[C@@]4(C)[C@H]3CC[C@]12C
active: Potency ([1]; tumour line A) 3.55 µM
inactive: activity, negative = cell killing [1, 8] -18.4% | activity, negative = cell killing [1, 9] -29% | Potency (astro)

Cn1nnnc1SCC1=C(C(=O)O)N2C(=O)[C@@H](NC(=O)[C@H](O)c3ccccc3)[C@H]2SC1
inactive: activity, negative = cell killing [1, 8] -9.7% | activity, negative = cell killing [1, 9] -12.5% | activity, negative = cell killing ([1]; at 21.2 µM (top of the series), tumour line D) -10.9% | Potency (astro)

CCCCC(CC)COS(=O)(=O)O (stereo not drawn)
inactive: activity, negative = cell killing [1, 4] -6.03% | activity, negative = cell killing [1, 5] -2.06% | activity, negative = cell killing [1, 7] -18.8% | activity, negative = cell killing [1, 6] -4.44% | max response [2] 0.915% | outcome [3]

COc1ccc2cc([C@H](C)CO)ccc2c1
inactive: activity, negative = cell killing [1, 4] -14.5% | activity, negative = cell killing [1, 5] 4.49% | activity, negative = cell killing [1, 6] -21.2% | Potency (astro)

C[Si](C)(C)O[Si](C)(C)C
inactive: activity, negative = cell killing [1, 4] -9.61% | activity, negative = cell killing [1, 5] -4.16% | activity, negative = cell killing [1, 7] -2.42% | activity, negative = cell killing [1, 6] -22.1% | Potency (astro) | max response [2] -0.472% | outcome [3]

Cc1ncc[nH]1
inactive: activity, negative = cell killing [1, 4] -1% | activity, negative = cell killing [1, 5] -14.2% | activity, negative = cell killing [1, 7] -4.28% | activity, negative = cell killing [1, 6] -3.58% | Potency (astro) | max response [2] 1.58% | outcome [3]

CCN(CC)CCOc1ccccc1OC
inactive: activity, negative = cell killing [1, 4] 5.43% | activity, negative = cell killing [1, 5] -13.8% | activity, negative = cell killing [1, 6] -28.2% | Potency (astro)

O=P(O)(O)OP(=O)(O)OP(=O)(O)O
inactive: activity, negative = cell killing [1, 4] -10.9% | activity, negative = cell killing [1, 5] -30.2% | activity, negative = cell killing [1, 6] -5.26% | Potency (astro)

CN(C)CCC(O)(c1ccccc1)c1ccccc1Cl (stereo not drawn)
active: Potency ([1]; tumour line A) 11.2 µM
inactive: activity, negative = cell killing [1, 4] -11.1% | activity, negative = cell killing [1, 6] -17.6% | Potency (astro)

FC(F)(F)COCC(F)(F)F
inactive: activity, negative = cell killing [1, 4] -8.9% | activity, negative = cell killing [1, 5] -17.5% | activity, negative = cell killing [1, 6] -24.2% | Potency (astro)

CC(CCc1ccc(O)cc1)NCC(O)c1ccc(O)cc1 (stereo not drawn)
inactive: activity, negative = cell killing [1, 4] 1.78% | activity, negative = cell killing [1, 5] 4.34% | activity, negative = cell killing [1, 6] 2.7% | Potency (astro)

CC(C)CCC[C@@H](C)[C@H]1CC[C@H]2[C@@H]3CC=C4C[C@@H](O)CC[C@]4(C)[C@H]3CC[C@]12C
inactive: activity, negative = cell killing [1, 4] -9.94% | activity, negative = cell killing [1, 5] -4.88% | activity, negative = cell killing [1, 7] -8.25% | activity, negative = cell killing [1, 6] 1.16% | Potency (astro) | max response [2] -2.23% | outcome [3]

CO[C@H]1O[C@@H]2O[C@@]3(C)CC[C@H]4[C@H](C)CC[C@@H]([C@H]1C)[C@@]24OO3
inactive: activity, negative = cell killing [1, 4] -14.7% | activity, negative = cell killing [1, 5] 1.49% | activity, negative = cell killing [1, 6] -10.2% | Potency (astro)
